This is a sample that favours compounds with a hit; in the whole collection about 1.7% have one here.
GLP-1R inv ag = qHTS of GLP-1 Receptor Inverse Agonists (Inhibition Mode) | Glucagon-like peptide 1 receptor (Homo sapiens), P43220 | HEK293 GLP-1R CRE-luciferase, luminescence, 24 h; GLP-1R form is constitutively active | Potency, µM (titrated, usually from 38.3 µM), without a hit: at the highest dose activity change, negative = inhibition, most hits filed as inhibitors | 410,000 compounds, 1.6% hits; also: % is scaled to controls: 0 for no effect and ±100 for the full control effect; nearly all actives have a fitted effect of over 55% in size
Target sequence (P43220 whole entry, looked up): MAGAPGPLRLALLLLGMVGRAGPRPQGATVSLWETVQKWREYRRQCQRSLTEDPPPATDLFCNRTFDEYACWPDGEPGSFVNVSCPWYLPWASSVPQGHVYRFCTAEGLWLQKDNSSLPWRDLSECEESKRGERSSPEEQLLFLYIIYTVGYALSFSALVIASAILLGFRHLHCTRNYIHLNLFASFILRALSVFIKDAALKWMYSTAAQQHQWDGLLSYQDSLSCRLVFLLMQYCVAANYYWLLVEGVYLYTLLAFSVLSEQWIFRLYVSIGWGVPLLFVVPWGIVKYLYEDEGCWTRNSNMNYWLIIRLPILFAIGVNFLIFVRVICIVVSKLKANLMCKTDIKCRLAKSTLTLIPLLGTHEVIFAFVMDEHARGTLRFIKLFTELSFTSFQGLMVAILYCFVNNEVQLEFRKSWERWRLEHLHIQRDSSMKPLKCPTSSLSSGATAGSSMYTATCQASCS
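Seeding at 200 cells/uL, 12 h culture, 24 hr compound treatment, then luciferase reagent and a luminescence read; cells are HEK293 stably expressing a constitutively active GLP-1R plus cAMP-responsive luciferase.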
GLP1R ag = qHTS of GLP-1 Receptor Agonists. Glucagon-like peptide 1 receptor (Homo sapiens), P43220. HEK293 GLP-1R CRE-luciferase, luminescence, 4-6 h; cells express a hypersensitive GLP-1R form. Potency, µM (series often up to 45.6 µM), without a hit: at the highest dose activation, hits mostly activators. 380,000 compounds, 0.007% hits. AID 624172, 2012; also: % of control where 0% means no effect
GLP1R cytotox = qHTS of GLP-1 Receptor Inverse Agonists: Cytotox Screen; HEK293 cAMP-luciferase reporter cells, luminescence, 24 h; Potency, µM (series often up to 38.3 µM), for inactives: at the highest dose activity change, negative = inhibition, hits mostly inhibitors; 410,000 compounds, 0.13% hits;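 also: loss of luciferase light is scored as toxicity; % is scaled to controls: 0 for no effect and ±100 for the full control effect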
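Here, cytotoxicity is scored as loss of luminescence. The MLSMR collection was tested on cells seeded in medium containing 10% Nu serum, with a 24 hr compound exposure preceded by 12 hours of culture.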
* = called active by the depositor; [ ] = remark or other dose. Calls follow the shape of the dose curve; as a rule, active = well fitted curve in the direction sought with a large enough effect; inconclusive = small, poorly fitted or top-dose-only effect, or another doubt; inactive = no such curve, though single readings can be large; an effect the other way counts as inactive or inconclusive. Potency is read from the fitted curve at half-maximal effect.

Screening CCOc1ccc(-c2cc3c(=O)n(CC(=O)NCc4ccc(F)cc4)ccn3n2)cc1 returned GLP-1R inv ag 0.5% and GLP1R cytotox -4.3%.
Screening CCCCNC(=O)CN1CCN(c2ccc(NC(=O)c3ccc(OC)cc3)cc2C(=O)O)CC1 returned GLP-1R inv ag 2.5% and GLP1R cytotox 1.1%.
For CCn1cc(S(=O)(=O)c2ccccc2)c(=O)c2cc(F)c(N3CCCCCC3)cc21 the results were GLP-1R inv ag 0.7% and GLP1R cytotox -0.7%.
For Cc1ccc(NC(=O)CN(C)C(=O)c2cccc(S(=O)(=O)N3CCc4ccccc43)c2)cc1 the results were GLP-1R inv ag 11.2µM*, GLP1R ag -6.4% and GLP1R cytotox -7.3%.
`O=C(CC(=O)c1ccccn1)c1ccccc1` gave GLP-1R inv ag inconclusive, GLP1R ag -6.2% and GLP1R cytotox -33.8%.
O=Cc1cn(CCC(=O)O)nc1-c1cccc(Br)c1 was read as GLP-1R inv ag 6.3%, GLP1R ag -4.3% and GLP1R cytotox -2.7%.
For CCOC(=O)c1c(-c2ccccc2)oc2ccc(NS(=O)(=O)c3cc(C)c(C)cc3C)cc12 the results were GLP-1R inv ag 4.47µM* and GLP1R cytotox 8.2%.
Screening CC(C)NS(=O)(=O)c1ccc(Oc2ncc(C(F)(F)F)cc2Cl)cc1 returned GLP-1R inv ag inconclusive, GLP1R ag 8.4% and GLP1R cytotox -10.5%.
For CN(C)CC(C(=O)c1ccccc1)c1ccccc1 (stereo not given) the results were GLP-1R inv ag 13.0%, GLP1R ag -42.0% and GLP1R cytotox 8.91µM*.
`CCCCN(C)CCC(=O)Nc1ccc2c(c1)CCC2` gave GLP-1R inv ag inconclusive, GLP1R ag 9.1% and GLP1R cytotox 14.1%.
Cc1ccc(N(Cc2cccs2)C(=O)c2ccccc2)cc1 was read as GLP-1R inv ag inconclusive and GLP1R cytotox -12.0%.
For COc1ccc2nc(C)cc(Nc3ccc(N4CCN(C)CC4)cc3)c2c1 the results were GLP-1R inv ag 5.62µM*, GLP1R ag 11.1% and GLP1R cytotox inconclusive.
For CCN(C(=O)c1ccc(C(C)(C)C)cc1)c1nnc(Cn2nnc3ccccc32)s1 the results were GLP-1R inv ag 5.01µM*, GLP1R ag -1.9% and GLP1R cytotox -16.6%.
Screening CO[C@H]1C[C@@H]2CC[C@@H](C)[C@@](O)(O2)C(=O)C(=O)N2CCCC[C@H]2C(=O)O[C@H]([C@H](C)C[C@@H]2CC[C@@H](O)[C@H](OC)C2)CC(=O)[C@H](C)/C=C(\C)[C@@H](O)[C@@H](OC)C(=O)[C@H](C)C[C@H](C)/C=C/C=C/C=C/1C returned GLP1R ag 4.9%.
Screening O=C(CSc1nnc(-c2ccc(Cl)cc2)n1Cc1ccco1)NCc1ccc2c(c1)OCO2 returned GLP-1R inv ag 10µM*, GLP1R ag -2.8% and GLP1R cytotox -14.7%.
For Cc1cc(C)c2cccc(N)c2n1 the results were GLP-1R inv ag inconclusive, GLP1R ag 3.7% and GLP1R cytotox inconclusive.
COc1ccc(-c2nc(CS(=O)CC(=O)NC3CCCCC3C)c(C)o2)cc1 (stereo not given) was read as GLP-1R inv ag inconclusive, GLP1R ag -0.7% and GLP1R cytotox -16.4%.
Cc1ccc(Cl)cc1N1CCN(C(=O)C2CCN(c3nnc(-n4cccc4)s3)CC2)CC1 was read as GLP-1R inv ag 3.55µM*, GLP1R ag -1.3% and GLP1R cytotox -6.0%.
Screening CC(Oc1ccc(Cl)cc1Cl)C(=O)NC(=S)N1CCc2ccccc21 (stereo not given) returned GLP-1R inv ag 10µM*, GLP1R ag -12.4% and GLP1R cytotox inconclusive.
Screening CCSC(=O)N=Nc1ccc(O)cc1 returned GLP-1R inv ag inconclusive, GLP1R ag -2.7% and GLP1R cytotox inconclusive.
COc1ccc(OCC(=O)Nc2ccc(N3CCN(C(=O)c4ccccc4)CC3)c(Cl)c2)cc1 was read as GLP-1R inv ag 10µM*, GLP1R ag 0.1% and GLP1R cytotox 7.5%.
`Cc1ccc2c(CC(=O)Nc3ccc(S(=O)(=O)N4CCCCC4C)cc3)coc2c1C` (stereo not given) gave GLP-1R inv ag inconclusive and GLP1R cytotox 3.3%.
Screening CCOc1ccc(N2C(=O)C(CC(=O)Nc3ccccc3)N(Cc3ccccn3)C2=S)cc1 (stereo not given) returned GLP-1R inv ag inconclusive, GLP1R ag -1.4% and GLP1R cytotox -2.5%.
Screening CCOC(=O)c1cnc(-n2nc(C)cc2C)nc1NC(C)c1ccccc1 (stereo not given) returned GLP-1R inv ag 2.51µM*, GLP1R ag -2.7% and GLP1R cytotox inconclusive.

High-throughput results: PubChem, National Center for Advancing Translational Sciences (NCATS)
